This is a sample that favours compounds with a hit; in the whole collection about 21% have one here.
Pf growth 96h: P. falciparum growth inhibition at 96 hours | P. falciparum luciferase reporter growth, 96 h | Potency, µM (highest dose often 28.7 µM), without a hit: at the highest dose activity change, negative = inhibition, usual class: inhibitors | 6.9% of 320,000 active; note: potency is the fitted concentration of half-maximal effect; % is set by controls: 0 for no effect and ±100 for the full control effect
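Cell-based qHTS: luciferase-tagged P. falciparum in erythrocytes (2% hematocrit, 0.05% parasitemia final) incubated with compounds for 96 hours, 37 C, 5% CO2; luciferase detection reagent then added and luminescence measured.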
Pf growth 48h: inhibits P. falciparum growth in the first generation, 48 h; AID 504832; Potency, µM (titrated, usually from 28.7 µM), for inactives: at the highest dose activity change, negative = inhibition, hits mostly inhibitors; P. falciparum luciferase growth in erythrocytes, 48 h; 5.9% of 310,000 active; note: potency is the fitted concentration of half-maximal effect; % is set by controls: 0 for no effect and ±100 for the full control effect
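Luciferase-expressing P. falciparum in infected erythrocytes (2% hematocrit, 0.1% parasitemia final) in RPMI 1640/0.5% Albumax were exposed to compound for 48 hours at 37 C, 5% CO2; growth read as luminescence.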
CHX counter: affects cycloheximide protein synthesis inhibition readout, counter-screen. max response, %. 12% of 300,000 active. cell reporter, cycloheximide protein synthesis inhibition counterscreen; in the data active = max response mostly above about 13%, no sharp cut-off; inactive = mostly below about 14%; note: read at 38.3 µM for the half of the compounds with a filed dose; 0% is about no effect
HCMV antiviral: human cytomegalovirus inhibition | HFF cells, HCMV-luciferase reporter, 72 h; hits give low values | activity change, negative = inhibition, % at 57.5 µM | 4.5% of 410,000 active | AID 1259415; in the data active = activity change below about -60%; inconclusive = no clear call, values can overlap the other calls; inactive = above about -39%; note: % is set by controls: 0 for no effect and ±100 for the full control effect
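Steps: HFFs plated, 16 h 37C; compounds added; HCMV-luciferase added to MOI 1 PFU/cell; 72 h 37C; OneGlo reagent, 5 min room temperature; luminescence read, normalized to controls.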
HCV inh: inhibitors of hepatitis C virus infection. Huh7.5.1 HCVcc-Cre infection, luciferase reporter, 44 h. Potency, µM (highest dose often 41.8 µM), without a hit: at the top dose activity change, negative = inhibition, actives largely listed as inhibitors. 3.4% of 340,000 active; note: potency is the fitted concentration of half-maximal effect; % is set by controls: 0 for no effect and ±100 for the full control effect
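Infectious HCVcc-Cre (~0.5 moi) was added to cells just after compound, with cells seeded 4 h earlier at 1,000 per well. Luciferase activity after 44 h culture reported infection; substrate was incubated 15 min at room temperature before reading.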
Shiga toxin inh: inhibitors of Shiga toxin in Vero cells; Vero cells, Shiga toxin protein synthesis inhibition reporter; inhibition, % at 38.7 µM; 9.2% of 290,000 active; AID 2315; in the data active = inhibition mostly above about 28%, no sharp cut-off; inactive = mostly below about 43%; note: 0% is about no effect
Starred values were filed as active, the others as inactive; ? = inconclusive; · = not tested or not shown; + = active, no number; [ ] = dose if it differs, or a comment. Unless noted, calls come from the whole dose curve; as a rule, active = well fitted inhibition curve with a large enough effect; inconclusive = small, poorly fitted or top-dose-only effect, or another doubt; inactive = no such curve, though single readings can be large or run the other way.

SMILES	Pf growth 96h	Pf growth 48h	CHX counter	HCMV antiviral	HCV inh	Shiga toxin inh
CCc1ccccc1NC(=O)CN1CCCN(Cc2cc(C)ccc2C)S1(=O)=O	·	·	·	0.0	·	·
CCCc1ccc(-c2cc(N)n[nH]2)cc1	104.2%	·	29.7*	72.4	-9.5%	26.9
CC(Oc1ccccc1F)C(=O)Nc1ccc(-c2nc3ccccc3s2)cc1 (stereo not drawn)	·	·	·	70.8	·	·
O=C(NCC(c1ccc(F)cc1)N1CCOCC1)c1cc(F)c(F)c(F)c1F (stereo not drawn)	-9.9%	0.0%	-1.5	?	-15.4%	-8.2
CCSc1nc(N)c2c3c(sc2n1)CCC3	11.6%	16.9%	21.1*	1.0	-8.0%	61.2*
COc1ccc(C(=O)NCc2ccncc2)cc1S(=O)(=O)N1CCOCC1	?	-12.2%	·	-9.1	24.3%	·
CCn1cc(/C=C/C(=O)Nc2ccn(Cc3c(F)c(F)cc(F)c3F)n2)cn1	13.1µM*	?	-2.7	-69.9*	?	-6.0
O=C(NC(=S)Nc1ccccc1N1CCN(C(=O)c2ccccc2)CC1)c1cccs1	?	?	-3.0	-4.4	-5.5%	-7.4
Cc1c(S(=O)(=O)N2CCN(c3cccc(Cl)c3)CC2)c(=O)n(C)c(=O)n1C	4.6%	2.9%	-3.7	-38.9	·	-35.4
CCCn1c(SCC(=O)c2[nH]c(C)c(C(C)=O)c2C)n[nH]c1=O	1.3%	33.4%	1.6	2.8	29.9%	-2.1
C=CC(C)(C)c1c(O)c(CC=C(C)C)c(O)c2c(=O)c3ccc(O)c(O)c3oc12	·	·	·	·	11.2µM*	·
Cc1onc(-c2ccccc2Cl)c1C(=O)OCN1C(=O)c2ccccc2C1=O	13.1µM*	11.7%	-0.7	-3.1	6.0%	-2.4
O=C1CC2(CCN(C(=O)c3ccccc3[N+](=O)[O-])CC2)Oc2ccccc21	-1.3%	5.0%	·	-1.7	31.6%	·
CC(C)Oc1ccc(C(=O)/C(=C\c2cccs2)c2nc3ccccc3o2)cc1	?	?	37.7*	-72.7*	?	+
Cc1cc(C)c2c(n1)nn1c(N3CCN(Cc4ccccc4)CC3)cc(C)nc21	·	-16.2%	-4.2	24.7	16.6%	16.1
O=C(COc1ccccc1)N1CCN(c2nnc(-c3ccccc3)c3ccccc23)CC1	10.4µM*	?	-5.3	?	?	-16.8
CC(=NNC(=O)c1ccncc1)c1ccc(O)cc1O	·	·	·	-36.7	11.2µM*	·
COc1ccccc1CCC(=O)Nc1ccc(C)cc1Cl	118.9%	193.2%	54.7*	-15.5	-26.8%	90.0*
N#Cc1c(N2CCCC2)nc(N)c2c(N)nc(N3CCCC3)cc12	?	?	31.2*	55.7	?	47.3*
CSCCC(NC(=O)/C(=C/c1ccco1)NC(=O)c1ccc(Br)o1)C(=O)O (stereo not drawn)	13.0%	12.2%	-2.9	-9.3	21.7%	-5.6
COc1ccc(C(=O)Nc2nc(C)c(C(=O)N(C)C)s2)cc1OC	?	81.5%	30.0*	175.4	-10.2%	16.2
O=C(CSc1nc(-c2ccccc2)cc(C(F)(F)F)n1)c1cccc([N+](=O)[O-])c1	?	-20.9%	-3.5	-26.8	?	12.3
O=C(CSc1ccccc1)Nc1ccc2c(c1)C(=O)NC2=O	33.2%	22.7%	7.3	-37.8	-4.1%	18.0
CC(=O)N1CCN(c2ccc(NC(=O)c3cccc(Cl)c3Cl)cc2)CC1	52.2%	?	-1.8	-34.6	-15.6%	-0.9
C[C@@]12C(=O)OC(=O)[C@]1(C)[C@H]1CC[C@@H]2O1	1.02µM*	2.03µM*	·	·	·	·
SMILES	Pf growth 96h	Pf growth 48h	CHX counter	HCMV antiviral	HCV inh	Shiga toxin inh
COc1ccc(NC(=O)c2cc(CN3CCCC3)on2)cc1Cl	·	·	·	35.8	·	·
CN(Cc1cccc(-n2cccn2)c1)C(=O)CCc1nnc(C2CCCCC2)o1	?	-23.6%	40.4*	-6.7	-5.6%	54.6*
Cc1cc(N2CCN(c3ccc(F)cc3)CC2)n2nc(-c3ccc(Cl)cc3)nc2n1	·	·	·	11.2	·	·
O=C1C(=O)N(Cc2cccnc2)C(c2cccc(O)c2)/C1=C(\O)c1ccc2c(c1)OCCO2 (stereo not drawn)	29.7%	31.9%	24.5*	5.3	14.9%	74.2*
COc1ccc(OC)c(NC(=O)CC2Oc3ccccc3NC2=O)c1 (stereo not drawn)	0.6%	38.3%	14.2*	20.6	-25.0%	27.5
CC(=O)Nc1ccc(C(=O)CSc2nnc(-c3ccc(O)cc3)n2CC2CCCO2)cc1 (stereo not drawn)	-5.8%	·	-1.7	38.8	18.6%	-1.8
COc1ccc(Nc2ncc(C(=O)Nc3cccc(Cl)c3)c3ccccc23)cc1	·	·	·	-12.7	·	·
CC(=O)c1ccc(NC(=O)CCn2cccn2)cc1	·	·	·	19.0	·	·
Cc1cc(NC(=O)c2ccc([N+](=O)[O-])cc2Cl)no1	28.9%	101.1%	42.5*	44.8	3.9%	69.6*
Cc1nc(-c2ccc(Cl)cc2)sc1C1(C)CC(c2ccc(C#N)cc2)=NO1 (stereo not drawn)	72.2%	-1.1%	1.2	-37.5	34.0%	13.9
CC(=O)N1c2c(cc(Br)cc2S(=O)(=O)N2CCN(C(=O)c3ccco3)CC2)CC1C (stereo not drawn)	·	10.4µM*	-2.0	-0.1	5.1%	5.4
c1ccc(-c2cc(NCCN3CCCCC3)c3ccccc3n2)cc1	?	-13.7%[0.00184 µM]	-8.0	-99.6*	?	-6.0
COc1ccc(CNC(=O)Cn2ccc3cc(S(=O)(=O)N4CCCCCC4)ccc32)c(OC)c1	·	·	·	-15.4	·	·
CCOC(=O)N1CCN(C(=O)c2ccc(Cn3c(=S)[nH]c4cc(C(=O)OC)ccc4c3=O)cc2)CC1	?	?	0.3	-3.8	-25.9%	-5.4
CC1=C(C(=O)OCc2ccc3c(c2)OCO3)C(c2ccccc2)NC(=O)N1 (stereo not drawn)	-18.2%	·	-4.7	-91.8*	?	-25.5
O=C(Nc1cccc(Cl)c1)Nc1nnc(-c2ccncc2)s1	5.22µM*	11.7µM*	-0.7	-97.8*	?	28.4
O=C(c1ccccc1)N1N=C(c2ccccc2O)CC1c1ccccc1 (stereo not drawn)	?	5.86µM*	-2.9	6.9	-10.6%	-3.8
CCN(CC)C(=O)[C@H]1CC(CC(=O)NC/C=C(\C)CCC=C(C)C)C(=O)N2CCc3c([nH]c4ccccc34)[C@]12C (stereo partly drawn)	·	·	·	9.9	?	·
COc1ccc(C2CC(c3cccs3)=NN2C(=O)c2ccccc2)cc1OC (stereo not drawn)	0.415µM*	·	2.4	-4.7	-13.1%	-4.3
COc1ccc(N2CCN(c3nc4ccccc4n4c(C)nnc34)CC2)cc1	·	·	·	-10.8	·	·
O=C(Nn1c(Cc2ccccc2)nc2ccccc2c1=O)c1c(O)c2cccc3c2n(c1=O)CCC3	-4.1%	27.3%	-3.1	-65.8*	-10.2%	-7.1
CSCCC(NC(=O)c1cccc(C)c1)C(=O)OCN1C(=O)c2ccccc2C1=O (stereo not drawn)	42.5%	24.2%	·	-7.5	8.9%	·
CC1CCN(C(=O)c2cc3ccccc3o2)CC1	?	109.6%	55.6*	50.9	-7.7%	76.3*
CCOc1ccc(/C=C2\SC(N3CCCCC3)=NC2=O)cc1	19.3%	?	11.0	1.8	?	26.3

Compound activity from PubChem.
